High-throughput results deposited in PubChem by National Center for Advancing Translational Sciences (NCATS).
Pf growth 96h: P. falciparum growth inhibition at 96 hour, primary screen for plastid delayed-death inhibitors. actives 6.9% (n = 320,000). AID 504834. Potency, µM (series often up to 28.7 µM), hits mostly inhibitors. P. falciparum luciferase reporter growth, 96 h
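Compounds incubated with erythrocytes infected by luciferase-expressing P. falciparum (2% hematocrit, 0.05% parasitemia final) for 96 hours, 37 C in 5% CO2. Growth inhibition scored as decreased luciferase luminescence.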
Pf growth 48h: inhibits P. falciparum growth in the first generation, 48 h | P. falciparum luciferase growth in erythrocytes, 48 h | Potency, µM (series often up to 28.7 µM), usual class: inhibitors | actives 5.9% (n = 310,000) | AID 504832
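A one-generation exposure of luciferase-tagged malaria parasites in RPMI 1640/Albumax erythrocyte culture, 37 C and 5% CO2. Inhibition is inferred from decreased luminescence after adding detection reagent.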
Lassa entry inh: blocks Lassa virus binding to or entry into cells; Lassa virus pseudotype entry inhibition, cell reporter; Potency, µM (series often up to 37.9 µM), hits mostly inhibitors; AID 540256; actives 1.2% (n = 300,000); calls by dose curve; tested in HEK293 cells; also: nearly all actives have a fitted effect of over 50% in size
Marburg entry inh: inhibitors of Marburg virus binding or cell entry. Potency, µM (series often up to 37.8 µM), hits mostly inhibitors. Marburg virus pseudotyped entry inhibition, cell reporter. actives 1.8% (n = 300,000); calls by dose curve; tested in HEK293 cells
CHX counter: counter-screen for Shiga toxin inhibitors: cycloheximide protein synthesis inhibition; cell reporter, cycloheximide protein synthesis inhibition counterscreen; max response, %; actives 12% (n = 300,000); AID 2314; in the data active = max response mostly above about 13%, no sharp cut-off; inactive = mostly below about 14%; also: read at 38.3 µM for the half of the compounds with a filed dose
Shiga toxin inh: inhibitors of Shiga toxin in Vero cells; AID 2315; inhibition, % at 38.7 µM; actives 9.2% (n = 290,000); Vero cells, Shiga toxin protein synthesis inhibition reporter; in the data active = inhibition mostly above about 28%, no sharp cut-off; inactive = mostly below about 43%
Of the large screens only hits and unclear results are named; the others gave an inactive call. Compounds with a hit are over-represented: about 19% of the library has one in this group of screens. Unless noted, calls follow the shape of the dose curve; as a rule, active = well fitted inhibition curve with a large enough effect; inconclusive = small, poorly fitted or top-dose-only effect, or another doubt; inactive = no such curve, though single readings can be large or run the other way.

COc1ccc(CNC(=O)c2ccc(S(=O)(=O)N3CCCC3)cc2)cc1OC	Pf growth 96h inconclusive (no result: Pf growth 48h)
Cc1cc(C)cc(N2C(=O)CC(Cn3nc(C)cc3C)C2=O)c1 (stereo not drawn)	none
COc1ccc(CN(C)CC2CCCN(CCc3ccccc3C)C2)cc1O (stereo not drawn)	Pf growth 96h inconclusive, Pf growth 48h 5.9µM, Lassa entry inh inconclusive, Marburg entry inh 8.9µM
Cc1ccc(CNCc2ccccc2)s1	none (no result: Pf growth 96h, Pf growth 48h, CHX counter, Shiga toxin inh)
CCC(C)(C)C1CCc2[nH]nc(C(=O)NCCCNC(=O)OC(C)(C)C)c2C1 (stereo not drawn)	Pf growth 48h 9.28µM (no result: Lassa entry inh, Marburg entry inh, CHX counter, Shiga toxin inh)
NC(=O)C1CCN(C(=O)C2CCC(=O)N(C3CCCCCC3)C2)CC1 (stereo not drawn)	Pf growth 96h inconclusive
CCOc1ccc(N(C)S(=O)(=O)c2ccc3[nH]cc(C(=O)NCC4CCCO4)c(=O)c3c2)cc1 (stereo not drawn)	Pf growth 96h inconclusive, Pf growth 48h 13µM
Cc1ccc(C)c(OCc2cc(C(=O)N3C[C@@H](C)O[C@@H](C)C3)no2)c1	Pf growth 96h inconclusive, Marburg entry inh inconclusive, CHX counter 47.6, Shiga toxin inh 86.6
CCN(CC)C(=O)C1CCCN(C(=O)c2cc(COc3cccc(OC)c3)on2)C1 (stereo not drawn)	Pf growth 96h 9.3µM
C/C(=N\NC(=O)CNC(=O)c1ccc2c(c1)OCCO2)c1ccco1	Lassa entry inh inconclusive
COCC(=O)N1CCCC(C(=O)c2ccc(-c3ccccc3)c(F)c2)C1 (stereo not drawn)	Pf growth 96h inconclusive, Lassa entry inh inconclusive, CHX counter 28
CCCCOc1ccc(S(=O)(=O)N2CCCCCC2)cc1	Pf growth 96h 11.7µM
Cc1ccc(CNC(=O)C2CC(c3ccccc3[N+](=O)[O-])=NO2)cc1 (stereo not drawn)	CHX counter 13 (no result: Lassa entry inh, Marburg entry inh)
CCOc1ccc(C(=O)Nc2ccc(S(=O)(=O)N3C[C@@H]4C[C@@H](C3)c3cccc(=O)n3C4)cc2)cc1	Pf growth 96h 2.94µM, Pf growth 48h inconclusive (no result: Lassa entry inh, CHX counter, Shiga toxin inh)
NS(=O)(=O)c1ccc(NC(=O)CSc2nnc(-c3ccc(O)cc3)o2)cc1	Marburg entry inh inconclusive
COc1cc(S(=O)(=O)N2CCOCC2)ccc1NC(=O)COC(=O)CC12CC3CC(CC(C3)C1)C2	Pf growth 96h 8.28µM, Lassa entry inh 16.4µM (no result: Pf growth 48h)
CC(=O)OC1(c2ccccc2)CCN(C2CCCCC2)CC1C (stereo not drawn)	Pf growth 96h inconclusive (no result: Lassa entry inh, Marburg entry inh)
COc1cccc(-c2nn(-c3ccccc3)cc2CN(C)Cc2ccno2)c1	none
O=C(N/N=C/c1ccc(F)cc1)c1ccc(Br)cc1	none
N=C1/C(=C\c2ccc(OC(=O)c3ccccc3)cc2)C(=O)N=C2SC(N3CCOCC3)=NN12	CHX counter 15 (no result: Lassa entry inh, Marburg entry inh)
c1ccc2[nH]c(NC3=NCCC3)nc2c1	Pf growth 96h inconclusive, Pf growth 48h inconclusive
O=[N+]([O-])c1cc(C2Nc3cccc4cccc(c34)N2)ccc1Cl	Pf growth 48h 2.9µM
Cc1ccc(S(=O)(=O)c2ccc([N+](=O)[O-])cn2)cc1	Pf growth 96h inconclusive, Pf growth 48h inconclusive, Lassa entry inh inconclusive, Marburg entry inh 4µM
Cc1cccc(N/N=C/c2ccncc2)c1	Pf growth 96h inconclusive, Pf growth 48h inconclusive, Lassa entry inh inconclusive, CHX counter 34, Shiga toxin inh 45
COc1cccc(C2=NOC(C(=O)NCCN3CCOCC3)C2)c1 (stereo not drawn)	Pf growth 96h 8.3µM, Pf growth 48h inconclusive
OC(COc1ccc2cc(Br)ccc2c1)CN1CCOCC1 (stereo not drawn)	Shiga toxin inh 37
CCOC(=O)Cn1c(C)cc(COC)c(C#N)c1=O	none (no result: Lassa entry inh, Marburg entry inh)
COc1ccc(C(=O)c2c[nH]c(C(=O)NCC3CCCO3)c2)cc1 (stereo not drawn)	Pf growth 96h inconclusive, Marburg entry inh inconclusive, CHX counter 21
O=C(c1ccc(-c2cccc(C(F)(F)F)c2)o1)N1CCCCCCC1	none (no result: CHX counter, Shiga toxin inh)
O=C(CN1CCN(c2ccc(O)cc2)CC1)Nc1cc(S(=O)(=O)N2CCCCC2)ccc1Cl	Pf growth 96h 9.28µM
COc1ccccc1N1CCN(CC(O)c2c(C)[nH]c3ccccc23)CC1 (stereo not drawn)	none (no result: Lassa entry inh, Marburg entry inh)
CC(=O)N1CCOc2ccc(S(=O)(=O)N3CCC(C(=O)Nc4cc(C)ccc4C)CC3)cc21	Pf growth 48h inconclusive
O=C(NCC1CCCO1)c1cccc(NS(=O)(=O)c2ccc(Br)cc2)c1 (stereo not drawn)	Lassa entry inh inconclusive (no result: CHX counter, Shiga toxin inh)
CC(=O)Nc1ccc2nc(NC(=O)C(Cl)(Cl)Cl)sc2c1	Pf growth 96h inconclusive
COc1cc(Cl)cc(/C=C/c2ccc3ccccc3n2)c1OC(C)=O	Pf growth 96h inconclusive, Lassa entry inh inconclusive, Marburg entry inh inconclusive, CHX counter 83.6, Shiga toxin inh 97.3
CC(NC(=O)CN1C(=O)NC(C)(C2CC2)C1=O)c1ccc(F)cc1 (stereo not drawn)	none (no result: CHX counter, Shiga toxin inh)
O=C(c1ccccc1)c1c[nH]c2cc3c(cc2c1=O)OCO3	Pf growth 96h inconclusive (no result: Lassa entry inh, Marburg entry inh)
COc1ccc(NC(C)=O)cc1NC(=O)c1ccc2ccccc2c1	none (no result: Lassa entry inh, Marburg entry inh)
N/C(=N\OC(=O)CCCc1ccccc1)c1ccc(Br)cc1	none (no result: Lassa entry inh, Marburg entry inh)
CCOC(=O)N1CCN(C(=O)Nc2cccc3ccccc23)CC1	Pf growth 96h inconclusive
CCOc1ccccc1NC(=O)c1nc(-c2ccccc2)oc1C	Pf growth 96h inconclusive (no result: Lassa entry inh, Marburg entry inh)
O=C(Nc1ccc2c(c1)OCO2)c1cc2nc(C3CC3)cc(C(F)(F)F)n2n1	Pf growth 96h 0.042µM, CHX counter 12
Cc1cc(C)cc(OCC(=O)N/N=C/c2ccc([N+](=O)[O-])o2)c1	Pf growth 48h 9.3µM, Lassa entry inh inconclusive, Marburg entry inh inconclusive
Cc1noc(C)c1S(=O)(=O)N1CCCCC1	none (no result: Pf growth 48h)
C/C(=N\NC(N)=S)c1ccc2c(c1)OCCO2	Pf growth 96h inconclusive, CHX counter 26, Shiga toxin inh 43
COC(=O)c1cc2c([nH]c3ccccc32)c(C)n1	none (no result: Lassa entry inh)
O=C(c1cc(-c2ccc(Cl)cc2)n(-c2ccc(Cl)cc2Cl)n1)N1CCOCC1	none
Cc1ccn(C(C)CC(=O)N2CCc3ccccc32)n1 (stereo not drawn)	none (no result: Lassa entry inh, Marburg entry inh)
CCN(CC)S(=O)(=O)c1ccc(Nc2nc3ccccc3n3nnnc23)cc1	Pf growth 48h 4.65µM, Lassa entry inh inconclusive, CHX counter 31.7, Shiga toxin inh 108.9
CCc1nnc(NC(=O)C2CCCN2S(=O)(=O)c2ccc(C)cc2)s1 (stereo not drawn)	Pf growth 96h inconclusive, Pf growth 48h inconclusive
COc1ccc(/C=C2\SC(=N)N(c3ccc(F)cc3)C2=O)cc1OC	Pf growth 48h inconclusive, Lassa entry inh inconclusive
Cc1cccc(NC(=O)C(C)Sc2nc3ccccc3c(=O)n2CCCN2CCOCC2)c1 (stereo not drawn)	Pf growth 96h 8.3µM, Pf growth 48h 13µM (no result: Lassa entry inh, Marburg entry inh, CHX counter, Shiga toxin inh)
Cc1ccc(C2C=C(c3ccc4c(c3)OCO4)Nc3ncnn32)cc1 (stereo not drawn)	Pf growth 96h 12µM, Pf growth 48h inconclusive
CCN(CC)CCNC(=O)c1ccccc1C(=O)c1ncc[nH]1	Pf growth 96h 1.7µM
COC(=O)C1=C(O)/C(=C/c2cccc(OC)c2O)N=C1C	CHX counter 29, Shiga toxin inh 47 (no result: Lassa entry inh, Marburg entry inh)
O=S(=O)(Nc1cc(S(=O)(=O)N2CCCC2)ccc1O)c1ccc(Cl)s1	none (no result: CHX counter, Shiga toxin inh)
CCOC(=O)c1sc(NC(=O)CN(CC(C)C)CC(C)C)c(C(=O)OCC)c1C	Pf growth 48h 2.3µM, Marburg entry inh inconclusive (no result: Pf growth 96h)
